Measured values taken from PubChem BioAssay AID1159580 (chemical genetic matrix, 2015).
Out of some 5,500 compounds screened, about 2,000 (36%) were called active. Not shown: some 18% with an inconclusive outcome. Rule as the data show it: active = normalized growth mostly below about 0.91 (no sharp cut-off); inconclusive = no clear call, values can overlap the other calls; inactive = mostly above about 0.92. The list shows a part of the results.

Experiment: chemical genetic growth profiling, strain panel (AID 1159580);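 also: tested at 20 µM; growth read once vehicle control cultures reached saturation at 30 °C; 1 = growth at the plate median or of vehicle wells; lower values mean less growth of the strain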
Conditions: S. cerevisiae deletion strains, growth OD
[1] = locus YAL021C, strain ccr4, stronger effect = lower value
[2] = locus YAL026C, strain drs2, stronger effect = lower value
[3] = locus YAL030W, strain snc1, stronger effect = lower value
[4] = locus YBL061C, strain skt5, stronger effect = lower value
[5] = locus YBR009C, strain hhf1, stronger effect = lower value
[6] = locus YBR023C, strain chs3, stronger effect = lower value
[7] = locus YBR171W, strain sec66, stronger effect = lower value
[8] = locus YBR231C, strain swc5, stronger effect = lower value
[9] = locus YBR279W, strain paf1, stronger effect = lower value
[10] = locus YCL011C, strain gbp2, stronger effect = lower value
[11] = locus YCL016C, strain dcc1, stronger effect = lower value
[12] = locus YCL061C, strain MRC1, stronger effect = lower value
[13] = locus YCL069W, strain vba3, stronger effect = lower value
[14] = locus YCR088W, strain abp1, stronger effect = lower value
[15] = locus YDL005C, strain med2, stronger effect = lower value
[16] = locus YDL040C, strain nat1, stronger effect = lower value
[17] = locus YDR001C, strain nth1, stronger effect = lower value
[18] = locus YDR069C, strain doa4, stronger effect = lower value
[19] = locus YDR137W, strain rgp1, stronger effect = lower value
[20] = locus YDR159W, strain sac3, stronger effect = lower value
[21] = locus YDR297W, strain sur2, stronger effect = lower value
[22] = locus YDR334W, strain swr1, stronger effect = lower value
[23] = locus YDR335W, strain msn5, stronger effect = lower value
[24] = locus YDR392W, strain spt3, stronger effect = lower value
[25] = locus YEL003W, strain gim4, stronger effect = lower value
[26] = locus YEL037C, strain rad23, stronger effect = lower value
[27] = locus YEL061C, strain CIN8 (second series), stronger effect = lower value
[28] = locus YER015W, strain faa2, stronger effect = lower value
[29] = locus YER016W, strain bim1, stronger effect = lower value
[30] = locus YER111C, strain swi4, stronger effect = lower value
[31] = locus YER155C, strain BEM2 (second series), stronger effect = lower value
[32] = locus YFR010W, strain ubp6, stronger effect = lower value
[33] = locus YGL167C, strain pmr1, stronger effect = lower value
[34] = locus YGL173C, strain kem1, stronger effect = lower value
[35] = locus YGL227W, strain vid30, stronger effect = lower value
[36] = locus YGL240W, strain doc1, stronger effect = lower value
[37] = locus YGL253W, strain hxk2, stronger effect = lower value
[38] = locus YHR013C, strain ard1, stronger effect = lower value
[39] = locus YHR027C, strain rpn1, stronger effect = lower value
[40] = locus YHR030C, strain SLT2, stronger effect = lower value
[41] = locus YHR079C, strain IRE1, stronger effect = lower value
[42] = locus YHR142W, strain chs7, stronger effect = lower value
[43] = locus YJL092W, strain hpr5, stronger effect = lower value
[44] = locus YJL095W, strain BCK1 (second series), stronger effect = lower value
[45] = locus YJL095W, strain BCK1, stronger effect = lower value
[46] = locus YJL115W, strain asf1, stronger effect = lower value
[47] = locus YJL129C, strain trk1, stronger effect = lower value
[48] = locus YJL154C, strain vps35, stronger effect = lower value
[49] = locus YJL164C, strain tpk1, stronger effect = lower value
[50] = locus YJL166W, strain qcr8, stronger effect = lower value
[51] = locus YJL187C, strain SWE1, stronger effect = lower value
[52] = locus YJR066W, strain TOR1, stronger effect = lower value
[53] = locus YKL160W, strain elf1, stronger effect = lower value
[54] = locus YKR026C, strain gcn3, stronger effect = lower value
[55] = locus YLL001W, strain dnm1, stronger effect = lower value
[56] = locus YLL026W, stronger effect = lower value
[57] = locus YLL041C, strain sdh2, stronger effect = lower value
[58] = locus YLR027C, strain aat2, stronger effect = lower value
[59] = locus YLR113W, strain HOG1, stronger effect = lower value
[60] = locus YLR221C, strain rsa3, stronger effect = lower value
[61] = locus YLR258W, strain gsy2, stronger effect = lower value
[62] = locus YLR262C, strain YPT6 (second series), stronger effect = lower value
[63] = locus YLR320W, strain mms22, stronger effect = lower value
[64] = locus YLR342W, strain FKS1, stronger effect = lower value
[65] = locus YLR357W, strain rsc2, stronger effect = lower value
[66] = locus YLR370C, strain arc18, stronger effect = lower value
[67] = locus YLR384C, strain iki3, stronger effect = lower value
[68] = locus YML120C, strain ndi1, stronger effect = lower value
[69] = locus YMR058W, strain fet3, stronger effect = lower value
[70] = locus YMR125W, strain sto1, stronger effect = lower value
[71] = locus YMR129W, stronger effect = lower value
[72] = locus YMR205C, strain PFK2, stronger effect = lower value
[73] = locus YMR231W, strain pep5, stronger effect = lower value
[74] = locus YNL071W, strain lat1, stronger effect = lower value
[75] = locus YNL183C, strain NPR1, stronger effect = lower value
[76] = locus YNL209W, strain ssb2, stronger effect = lower value
[77] = locus YNL248C, strain rpa49, stronger effect = lower value
[78] = locus YNL322C, strain KRE1 (second series), stronger effect = lower value
[79] = locus YNR049C, strain mso1, stronger effect = lower value
[80] = locus YOR001W, strain rrp6, stronger effect = lower value
[81] = locus YOR070C, strain gyp1, stronger effect = lower value
[82] = locus YOR080W, strain dia2, stronger effect = lower value
[83] = locus YOR083W, strain WHI5, stronger effect = lower value
[84] = locus YOR106W, strain vam3, stronger effect = lower value
[85] = locus YOR231W, strain MKK1, stronger effect = lower value
[86] = locus YOR265W, strain rbl2, stronger effect = lower value
[87] = locus YOR270C, strain vph1, stronger effect = lower value
[88] = locus YOR290C, strain snf2, stronger effect = lower value
[89] = locus YPL051W, strain arl3, stronger effect = lower value
[90] = locus YPL078C, strain atp4, stronger effect = lower value
[91] = locus YPL106C, strain sse1, stronger effect = lower value
[92] = locus YPL240C, strain hsp82, stronger effect = lower value
[93] = locus YPL256C, strain CLN2, stronger effect = lower value

Measured: normalized growth

O=C(O)c1ccccc1
inactive: [1] 0.97 | [2] 0.962 | [3] 0.977 | [4] 0.975 | [5] 0.981 | [6] 0.981 | [7] 0.957 | [8] 0.974 | [9] 0.981 | [10] 0.954 | [11] 0.962 | [12] 0.966 | [13] 0.986 | [14] 0.996 | [15] 0.973 | [16] 0.994 | [17] 0.973 | [18] 0.958 | [19] 0.975 | [20] 0.966 | locus YDR195W, strain ref2 1.02 | [21] 0.979 | [22] 0.911 | [23] 0.976 | [24] 0.962 | [25] 0.988 | [26] 0.988 | [27] 0.971 | [28] 0.987 | [29] 0.983 | [30] 0.971 | [31] 0.962 | [32] 0.958 | [33] 0.956 | [34] 0.956 | [35] 0.97 | [36] 0.959 | [37] 0.965 | [38] 0.962 | [39] 0.944 | [40] 0.894 | [41] 0.891 | [42] 0.928 | [43] 0.966 | [44] 0.989 | [45] 0.893 | [46] 0.945 | [47] 0.987 | [48] 0.975 | [49] 1 | [50] 0.969 | [51] 0.982 | [52] 0.863 | [53] 0.965 | [54] 0.978 | [55] 0.948 | [56] 0.982 | [57] 0.966 | [58] 0.967 | [60] 0.927 | [61] 0.989 | [62] 0.998 | [63] 0.943 | [64] 0.972 | [65] 0.969 | [66] 0.949 | [67] 0.958 | [68] 0.948 | [69] 0.951 | [70] 0.98 | [71] 0.988 | [72] 0.967 | [73] 0.987 | [74] 0.988 | [75] 0.84 | [76] 0.975 | [77] 0.966 | [78] 0.933 | [79] 0.955 | [80] 0.965 | [81] 0.985 | [82] 0.963 | [83] 0.961 | [84] 0.923 | [86] 0.981 | [87] 0.98 | [88] 0.907 | [89] 0.989 | [90] 0.974 | [91] 0.962 | [92] 0.996 | [93] 0.855
active: [59] 0.78 | [85] 0.86

NC(=O)c1cccnc1
inactive: [1] 0.969 | [2] 0.979 | [3] 0.958 | [4] 0.971 | [5] 0.974 | [6] 0.98 | [7] 0.968 | [8] 0.995 | [9] 0.991 | [10] 0.979 | [11] 0.978 | [12] 0.986 | [13] 0.986 | [14] 0.97 | [15] 0.966 | [16] 0.992 | [17] 0.972 | [18] 0.972 | [19] 0.994 | [20] 0.97 | locus YDR195W, strain ref2 0.996 | [21] 0.975 | [22] 0.928 | [23] 0.975 | [24] 0.985 | [25] 0.975 | [26] 0.987 | [27] 0.983 | [28] 0.992 | [29] 0.981 | [30] 0.985 | [31] 0.98 | [32] 0.971 | [33] 0.984 | [34] 0.957 | [35] 0.959 | [36] 0.963 | [37] 0.998 | [38] 0.972 | [39] 0.959 | [40] 0.971 | [41] 0.961 | [42] 0.976 | [43] 0.982 | [44] 0.979 | [45] 0.974 | [46] 0.96 | [47] 0.996 | [48] 0.964 | [49] 0.992 | [50] 0.978 | [51] 0.982 | [52] 0.928 | [53] 0.991 | [54] 0.976 | locus YKR091W, strain srl3, stronger effect = lower value 0.986 | [55] 0.991 | [56] 0.951 | [57] 0.982 | [58] 0.948 | [59] 0.973 | [60] 0.974 | [61] 0.984 | [62] 0.965 | [63] 1 | [64] 0.983 | [65] 0.979 | [66] 0.986 | [67] 0.987 | [68] 0.982 | [69] 0.979 | [70] 0.963 | [71] 0.99 | [72] 0.962 | [73] 0.978 | [74] 0.975 | [75] 0.949 | [76] 0.979 | [77] 0.973 | [78] 0.98 | [79] 0.966 | [80] 0.983 | [81] 0.983 | [82] 0.978 | [83] 0.986 | [84] 0.986 | [85] 0.975 | [86] 0.983 | [87] 0.978 | [88] 0.996 | [89] 0.999 | [90] 0.98 | [91] 0.927 | [92] 0.978 | [93] 0.992
